Bioassay records from PubChem.
KB-V1 cytotox: qHTS assay for MDR1-selective chemotherapeutics: Primary screen using the drug-selected MDR subline cells KB-V1. Potency, µM (titrated, usually from 46.1 µM), actives largely listed as cytotoxic. AID 1347076, 2019. actives 3.4% (n = 400,000). KB-V1 MDR cells viability, CellTiter-Glo, 72 h; also: nearly all actives have a fitted effect of over 60% in size
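qHTS viability screen in drug-selected KB-V1 MDR cells: 72 h compound treatment at 37 degrees C, ATP luminescence end point.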
HT1080-NT tox: qHTS for induction of synthetic lethality in tumor cells producing 2HG: qHTS for the HT-1080-NT fibrosarcoma cell line | actives 1.6% (n = 360,000) | AID 686970, 2013 | Potency, µM (series often up to 46.1 µM), for the others: at the highest dose activity, negative = less viability, most hits filed as cytotoxic | HT-1080-NT fibrosarcoma viability, CellTiter-Glo ATP luminescence, 48 h;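 also: NT is the 2HG producing partner of a matched IDH1 knockdown line; 0% = DMSO-treated cells and -100% = media-only wells without cells; nearly all actives have a fitted effect of over 55% in size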
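Compounds were tested in concentration-response format on HT-1080-NT cells for 48 hours at 37 degrees C. Cell viability came from CellTiter-Glo luminescence; curves were classified by r2, response magnitude and activity.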
HT1080 IDH1KD tx: qHTS for induction of synthetic lethality in tumor cells producing 2HG: qHTS for the HT-1080-IDH1KD cell line; actives 2% (n = 360,000); Potency, µM (top dose mostly 46.1 µM), for the others: top-dose activity, negative = toxicity, hits mostly cytotoxic; HT-1080 IDH1 knockdown viability, ATP luminescence, 48 h;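 also: 0% = DMSO wells and -100% = cell-free medium wells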
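IDH1KD HT-1080 cells, 750/well, RPMI + 5% FBS; compound pinned after 2 h settling; 48 h, 37 °C; CellTiter-Glo luminescence; % activity normalised to DMSO and no-cell wells; curves fitted, classed by r2 and efficacy.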
TDP1 cell noCPT: qHTS for Inhibitors of human tyrosyl-DNA phosphodiesterase 1 (TDP1): qHTS in cells in absence of CPT. DT40 Tdp1-/- hTDP1 cells, no CPT, ATP luminescence, 48 h. Potency, µM (series often up to 46.2 µM), for inactives: at the highest dose activity change, negative = growth inhibition, actives largely listed as inhibitors. actives 15% (n = 420,000); also: nearly all actives have a fitted effect of over 55% in size
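Cells were dispensed at 400 per well, compounds added by pin tool, plates incubated ≥48 hr at 37 °C, then CellTiter-Glo added for 30 min at room temperature before luminescence reading. Line: DT40 Tdp1-/- complemented with hTDP1; camptothecin omitted.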
DT40 TDP1 CPT: qHTS for Inhibitors of human tyrosyl-DNA phosphodiesterase 1 (TDP1): qHTS in cells in presence of CPT; chicken DT40 Tdp1-/-;hTDP1 cells + 20 nM CPT, ATP luminescence, 48 h; actives 12% (n = 420,000); Potency, µM (highest dose often 46.2 µM), for the others: top-dose activity change, negative = growth inhibition, actives largely listed as inhibitors; also: nearly all actives have a fitted effect of over 55% in size
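Chicken DT40 Tdp1-/- cells stably complemented with human TDP1 were seeded at 400 cells/well in medium containing 20 nM camptothecin, exposed to pin-transferred compounds, and grown at 37 °C for at least 48 hr. Viability was read as ATP luminescence.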
KB-3-1 tox: qHTS assay for MDR1-selective chemotherapeutics: Primary screen using the parental adenocarcinoma cell KB-3-1; actives 1.4% (n = 400,000); KB-3-1 viability, CellTiter-Glo ATP luminescence, 72 h; Potency, µM (doses to about 46.1 µM), most hits filed as cytotoxic; also: nearly all actives have a fitted effect of over 60% in size
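Screening of KB-3-1 cells (DMEM, 10% FBS, phenol-red free) ran from lowest to highest compound concentration; after 72 h at 37 °C viability was read luminescently and curves fitted.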
Starred values were filed as active, the others as inactive; i = inactive; ? = inconclusive; · = no result given. The list is not random: actives were taken first. Their share in the collection is about 19%. Calls follow the shape of the dose curve; as a rule, active = well fitted curve in the direction sought with a large enough effect; inconclusive = small, poorly fitted or top-dose-only effect, or another doubt; inactive = no such curve, though single readings can be large; an effect the other way counts as inactive or inconclusive. Unless noted, % is scaled to controls: 0 for no effect and ±100 for the full control effect; potency is read from the fitted curve at half-maximal effect.

SMILES	KB-V1 cytotox	HT1080-NT tox	HT1080 IDH1KD tx	TDP1 cell noCPT	DT40 TDP1 CPT	KB-3-1 tox
C=CCn1c(SCC(=O)Nc2sccc2C(N)=O)nc2sc(CC)cc2c1=O	i	?	?	25.9µM*	?	?
CCN(C(=O)c1cn(-c2ccc(OC)cc2)c(=O)c2ccccc12)c1cccc(Cl)c1	·	·	·	16.4µM*	16.4µM*	·
COc1ccccc1NS(=O)(=O)c1ccc(C(=O)NCc2ccco2)cc1	?	3.7%	-3.2%	?	10.3µM*	i
Cc1ccccc1N1CCN(CCC(=O)Nc2ccc(F)cc2)CC1	18.4µM*	-0.4%	-2.5%	?	?	?
O=C(COc1ccccc1)N(Cc1cccnc1)c1nc2c(F)cccc2s1	i	·	·	-16.7%	-7.6%	i
CCOC(=O)CN1C(=O)C(O)(CC(=O)c2cccc(OC)c2)c2ccccc21 (stereo not drawn)	i	-3.1%	-13.5%	16.4µM*	?	i
COC(=O)c1cnn(-c2ccc(C(=O)Nc3ccc(C(C)=O)cc3)cc2)c1N	i	·	·	-11.6%	-2.9%	i
N#Cc1c(-n2ncnc2-c2ccc(Br)cc2)sc2c1CCCCC2	i	·	·	?	?	i
COc1cc(OC)c(NC(=O)c2cc(C(C)=O)n3ccccc23)cc1Cl	i	·	·	?	7.31µM*	i
Cc1cc(/C=C2\C=Cc3ccccc32)cc(C)c1[N+](=O)[O-]	i	·	·	?	?	i
Cc1ccc(C(=O)Nc2ccc(-c3cn4cccnc4n3)cc2)cc1C	i	·	·	?	?	?
COc1ccc2[nH]c3c(=O)n(CCCCC(=O)NCCC(C)C)c(=S)[nH]c3c2c1	i	5.3%	3.1%	20.6µM*	14.6µM*	i
CCN(C(=O)Cn1c(Cl)nc2c1c(=O)n(C)c(=O)n2C)C1CCCCC1	?	0.7%	0.0%	20.6µM*	20.6µM*	i
COC(=O)C1=C(C)NC(=S)NC1c1ccc(-c2ccccc2C(=O)OC)o1 (stereo not drawn)	?	-3.3%	-10.2%	18.4µM*	?	i
O=C(Nc1ccc(Br)cc1Cl)c1ccc2c(=O)n3c(nc2c1)CCC3	i	-5.9%	?	18.4µM*	20.6µM*	i
Cn1c(=O)c2c(nc(Cl)n2CC(=O)N2CCCCC2)n(C)c1=O	i	10.6%	28.3%	-7.3%	6.2%	i
O=C(NCc1ccc(C(F)(F)F)cc1)C12CN(Cc3ccccc3)CC1C(c1cccc([N+](=O)[O-])c1)=NO2 (stereo not drawn)	i	15.4%	3.6%	16.4µM*	-102.8%	i
CCn1cc(Cl)c(C(=O)N2N=C3/C(=C/c4cccs4)CCCC3C2c2cccs2)n1 (stereo not drawn)	20.6µM*	?	-29.2%	?	18.4µM*	?
CC(=O)/C(=N\Nc1ccccc1)Sc1cccc2cccnc12	i	-8.3%	-4.3%	-11.6%	17.8%	i
CCN(CC(=O)Nc1ccccc1OC)C(=O)c1ccc2[nH]c3c(c2c1)CC(C)CC3 (stereo not drawn)	i	?	?	?	18.4µM*	?
Cc1cccc(C)c1NS(=O)(=O)c1ccc(NS(=O)(=O)c2ccc3c(c2)OCCO3)cc1	i	·	·	?	?	i
